These results are taken from PubChem BioAssay (NCATS).

“And” between values parts separate entries of the source, which are not always exact repeats. Equal entries are not always repeated. Records with an inconclusive call do not appear. A number with no mark means an inactive call. The source made the active and inactive calls. Calls follow the shape of the dose curve; as a rule, active = well fitted curve in either direction with a large enough effect (not every such curve was filed as active); inconclusive = small, poorly fitted or top-dose-only effect, or another doubt; inactive = flat fitted curve, though single readings scatter.
% is scaled to controls: 0 for no effect and ±100 for the full control effect.

The first assay is described as follows: NFAT Signaling Pathway (AID 444). The following applies: Jurkat NFAT-bla M1, carbachol, beta-lactamase ratio, 5 h; at 7.69 µM (top of the series). The text has this:
NCGC Assay Overview: The nuclear factor of activated T cells (NFAT) family of transcription factors has been found primarily in most immune system cells and some other non-immune cells. NFAT plays the immunomodulatory role, primarily in T-cell activation and differentiation. NFAT target genes are also involved in the regulation of apoptosis and differentiation in non-immune cell types. The NFAT sequence was engineered to the upstream of the ?-lactamase reporter gene and transfected into Jurkat cells with co-transfection of muscarinic receptor1 [provided by Invitrogen Corp]. When an extracellular stimulus, such as carbachol, binds to the GPCR M1 receptor, it stimulates a signaling cascade that activates NFAT response element and ?-lactamase expression by phosphorylating the NFAT binding protein. This cell based ?-lactamase reporter gene assay can accurately monitor any changes occurring along the NFAT pathway, and can be used for screening small molecule inhibitor or activator upon activation by carbachol EC50 concentration. A small molecular library were screened in a titration series resulting in AC50s (can be either IC50s or EC50s).
NCGC Assay Protocol Summary: The cells were prepared in RPMI 1640 medium containing 0.1% dialyzed FBS and 25 mM HEPES at 1.6 x 10^6cell/ml. The assay was performed in 1536-well plate format as follows: 5 ul of cell preparation 23 nl of compounds 1ul of carbachol (final concentration 1 uM) Briefly centrifuge the plates and incubate at 37 °C for 5 hours 1 ul of CCF4 dye mixture Incubate the plates at RT for 1 hour Read the plate in EnVision plate reader (Ex= 405nm, and Em1=460nm and Em2=530nm). The %Activity was determined from the ratio of 460nm/530nm. Data normalization and AC50 calculations were accomplished using GeneData software.
Consider `O=C1C2CCN(CC2)C1(CO)CO`, for which the activity change, negative = inhibition is -7.28%.

Staying with this assay, now noted: Jurkat NFAT-bla M1, carbachol, beta-lactamase ratio, 5 h; at 17.2 µM (top of the series).
As for `c1ccc2c(c1)OC[C@@H](C1=NCCN1)O2`, the activity change, negative = inhibition is -9.57%.
The same measure, in the same setting: next, `CN1CCN(C(=O)OC2c3nccnc3C(=O)N2c2ccc(Cl)cn2)CC1` (stereo not given): 3%; `CNCCc1c[nH]c2ccccc12`: -6.51%; `CN(C)Cc1c[nH]c2ccccc12`: 1.81%.
On the same count and under the same terms, under `O=C(O)c1ccccc1-c1c2cc(Br)c(=O)cc-2oc2[c]([Hg])c(O)c(Br)cc12` stands -24.9%; under `COC1=CC(=O)OC(/C=C/c2ccccc2)C1` (stereo not given), -0.501%; under `COc1ccc2c3c([nH]c2c1)C(C)=NCC3`, -3.75%.
On to `C[C@@]1(CO)[C@H](O)CC[C@@]2(C)[C@H]1CC[C@H]1C[C@@H]3C[C@@]12CC[C@]3(O)CO`, for which the activity change, negative = inhibition was 10.1%.
On to `c1cncc([C@@H]2CCCCN2)c1`, for which the activity change, negative = inhibition was -6.22%.
Still for that read-out and setting: next, `c1cncc(C2=NCCC2)c1`: -0.876%.
Turning to `COc1ccc2[nH]cc(CCN(C)C)c2c1`, the activity change, negative = inhibition is -12.1%.
The same measure, in the same setting: under `c1ccc2c3c([nH]c2c1)CNCC3` stands 11%; under `NC[C@@H](CC(=O)O)c1ccc(Cl)cc1`, -1.76%.
The same measure, in the same setting: next, `C[C@]12N[C@@H](Cc3ccccc31)c1ccccc12`: -0.0371% and -7.29%; `CN1C[C@H](CNC(=O)OCc2ccccc2)C[C@H]2c3cccc4c3c(cn4C)C[C@@H]21`: -3.47%.
For the compound `CCCC(=O)OCC[N+](C)(C)C`, the activity change, negative = inhibition was 5.08%.
Still for that read-out and setting: next, `C=CCN1CC[C@]23c4c5ccc(O)c4O[C@@H]2C(=O)CC[C@]3(O)[C@H]1C5`: -9.64%; `COc1ccn(C)c(=O)c1C#N`: 6.67%.

The assay is the same for the next values; noted with them: Jurkat NFAT-bla M1, carbachol, beta-lactamase ratio, 5 h; at 38 µM (top of the series).
Regarding `C/C(O)=C(/C#N)C(=O)Nc1cc(Br)ccc1Br`, the activity change, negative = inhibition is 6.53%.
Still for that read-out and setting: next, `COc1ccc(CNC(=O)/C=C\c2ccc3[nH]cc(CCN(C)C)c3c2)cc1`: -13.5%; `C[C@H](N)Cc1c[nH]c2ccc(OCc3cccs3)cc12`: 7.25%; `COc1cc(CCN)ccc1O`: 5.48%.
The same measure, in the same setting: next, `c1ccc2c(c1)OC[C@@H](C1=NCCN1)O2`: -27.1%.
In the case of `CP(=O)(O)CCCN`, the activity change, negative = inhibition is 0.206%.
The same measure, in the same setting: under `COc1ccc(CCN)cc1O` stands -3.06%.
Same read-out and setting: next, `N[C@H](CP(=O)(O)O)C(=O)O`: 5.18%; `C=CCN1CC[C@@]23c4c5ccc(O)c4O[C@H]2/C(=N\N=C2/CC[C@@]4(O)[C@H]6Cc7ccc(O)c8c7[C@@]4(CCN6CC=C)[C@@H]2O8)CC[C@]3(O)[C@@H]1C5`: -21.2%.
Still for that read-out and setting: under `CN1[C@@H]2CC[C@H]1CC(O[C@@H](c1ccccc1)c1ccc(Cl)cc1)C2` (stereo not given in full) stands -69.3% (active); under `Oc1ccc2c3c1O[C@H]1c4[nH]c5ccccc5c4C[C@]4(O)[C@H](C2)N(CC2CC2)CC[C@@]314`, 3.02%.
Turning to `NC[C@H](CP(=O)(O)O)c1ccc(Cl)cc1`, the activity change, negative = inhibition was 3.15%.
On to `COc1ccc2[nH]cc(CCN(C)C)c2c1`, for which the activity change, negative = inhibition was -5.37%.
For `O=C1CC[C@@]2(O)[C@H]3Cc4ccc(O)c5c4[C@@]2(CCN3CC2CC2)[C@@H]1O5`, the activity change, negative = inhibition was 8.31%.
For `COC(=O)N1CCN(C(=O)Cc2ccc(Cl)c(Cl)c2)[C@H](CN2CCCC2)C1`, the activity change, negative = inhibition is -16%.
As to `N[C@H](C(=O)O)c1cc(=O)[nH]o1`, the activity change, negative = inhibition was 2.26%.
`CN1C(=O)CCS(=O)(=O)[C@H]1c1ccc(Cl)cc1`: the activity change, negative = inhibition is 2.77%.
In the case of `NC[C@@H](CC(=O)O)c1ccc(Cl)cc1`, the activity change, negative = inhibition is -6.39%.
For the compound `C[C@H](N)Cc1c[nH]c2ccc(O)cc12`, the activity change, negative = inhibition was 3.63%.
Same read-out and setting: under `C[C@@H](Cc1ccc(OCC(=O)O)cc1)NC[C@H](O)c1cccc(Cl)c1` stands -11.2%; under `O=C1NCN(c2ccccc2)C12CCN(C[C@H]1COc3ccccc3O1)CC2`, 1.71%.
